Among the data in PubChem BioAssay are composite z-score values, retold here.

For the assay, the target named is Neurogenic locus notch homolog protein 3 (Homo sapiens) (UniProt Q9UM47). As to the kind of experiment: small molecules binding NOTCH3 protein – biochemical, 635/667 nm fluorescence, primary screen (AID 1096). The note with it: small-molecule microarray, 635 nm fluorescence, higher = more signal.
Neurogenic locus notch homolog protein 3 (Homo sapiens), sequence (Q9UM47 whole entry, looked up): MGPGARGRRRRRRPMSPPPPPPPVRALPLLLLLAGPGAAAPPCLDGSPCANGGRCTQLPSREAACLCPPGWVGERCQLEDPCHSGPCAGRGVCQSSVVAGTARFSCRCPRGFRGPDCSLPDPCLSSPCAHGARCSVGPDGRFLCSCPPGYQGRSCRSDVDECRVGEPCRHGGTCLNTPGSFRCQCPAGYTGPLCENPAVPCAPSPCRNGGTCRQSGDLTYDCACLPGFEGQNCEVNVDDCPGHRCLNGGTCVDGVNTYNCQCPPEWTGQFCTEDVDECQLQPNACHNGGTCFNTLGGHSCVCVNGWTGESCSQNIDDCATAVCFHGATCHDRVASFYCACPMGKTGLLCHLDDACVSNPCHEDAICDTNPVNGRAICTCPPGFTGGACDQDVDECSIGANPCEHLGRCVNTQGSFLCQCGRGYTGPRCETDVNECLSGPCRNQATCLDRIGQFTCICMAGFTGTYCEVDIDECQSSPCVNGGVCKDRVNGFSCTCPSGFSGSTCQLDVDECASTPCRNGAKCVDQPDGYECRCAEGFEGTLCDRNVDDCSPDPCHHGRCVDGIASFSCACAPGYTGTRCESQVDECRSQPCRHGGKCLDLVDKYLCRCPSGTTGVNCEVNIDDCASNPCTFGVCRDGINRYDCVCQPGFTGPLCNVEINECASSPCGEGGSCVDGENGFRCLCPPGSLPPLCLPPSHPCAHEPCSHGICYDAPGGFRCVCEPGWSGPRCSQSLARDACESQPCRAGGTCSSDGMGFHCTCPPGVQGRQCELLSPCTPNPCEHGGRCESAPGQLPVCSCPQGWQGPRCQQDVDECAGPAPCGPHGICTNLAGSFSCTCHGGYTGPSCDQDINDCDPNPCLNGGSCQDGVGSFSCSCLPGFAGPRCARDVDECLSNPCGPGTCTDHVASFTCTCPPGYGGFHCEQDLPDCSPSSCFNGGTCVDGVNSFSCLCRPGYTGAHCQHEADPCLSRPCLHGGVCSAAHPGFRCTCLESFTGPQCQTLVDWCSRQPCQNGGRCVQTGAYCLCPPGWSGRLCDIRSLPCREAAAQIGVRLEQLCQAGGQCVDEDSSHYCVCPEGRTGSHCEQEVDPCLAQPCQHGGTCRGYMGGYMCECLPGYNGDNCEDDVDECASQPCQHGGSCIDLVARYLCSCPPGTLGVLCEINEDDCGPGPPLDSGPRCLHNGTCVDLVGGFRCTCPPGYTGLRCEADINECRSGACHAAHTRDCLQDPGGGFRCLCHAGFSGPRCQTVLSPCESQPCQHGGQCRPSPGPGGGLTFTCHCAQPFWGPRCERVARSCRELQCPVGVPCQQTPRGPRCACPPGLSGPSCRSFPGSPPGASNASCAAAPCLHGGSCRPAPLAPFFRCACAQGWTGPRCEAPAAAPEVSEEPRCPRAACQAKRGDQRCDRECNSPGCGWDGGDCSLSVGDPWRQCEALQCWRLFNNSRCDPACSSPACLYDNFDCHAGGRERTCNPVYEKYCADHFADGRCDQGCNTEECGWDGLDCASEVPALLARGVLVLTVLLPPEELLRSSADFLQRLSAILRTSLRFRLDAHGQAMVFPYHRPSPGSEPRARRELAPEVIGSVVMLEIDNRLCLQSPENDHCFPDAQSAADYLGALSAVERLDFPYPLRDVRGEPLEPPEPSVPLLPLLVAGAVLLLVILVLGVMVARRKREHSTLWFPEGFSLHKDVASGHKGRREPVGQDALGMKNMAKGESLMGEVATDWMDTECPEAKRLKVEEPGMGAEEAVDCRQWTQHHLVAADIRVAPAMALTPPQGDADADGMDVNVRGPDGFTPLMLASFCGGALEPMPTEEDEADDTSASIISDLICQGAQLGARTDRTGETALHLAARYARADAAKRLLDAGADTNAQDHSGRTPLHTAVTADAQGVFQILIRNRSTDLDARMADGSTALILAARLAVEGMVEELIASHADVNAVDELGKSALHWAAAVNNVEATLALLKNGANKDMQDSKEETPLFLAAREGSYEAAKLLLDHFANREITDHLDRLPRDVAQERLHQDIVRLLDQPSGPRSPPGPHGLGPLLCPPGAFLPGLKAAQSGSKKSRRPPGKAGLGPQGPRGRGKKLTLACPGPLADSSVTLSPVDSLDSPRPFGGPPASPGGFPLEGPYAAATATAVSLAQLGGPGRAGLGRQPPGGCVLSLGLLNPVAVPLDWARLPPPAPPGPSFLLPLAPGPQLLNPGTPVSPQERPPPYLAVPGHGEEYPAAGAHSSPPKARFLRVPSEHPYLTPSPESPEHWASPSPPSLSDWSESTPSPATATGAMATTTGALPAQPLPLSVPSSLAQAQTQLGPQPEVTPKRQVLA
`COC(=O)[C@@]1(Cc2ccc(F)cc2)[C@H]2c3cc(C(=O)N4CCCC4)n(CCc4c[nH]c5ccc(OC)cc45)c3C[C@H]2CN1C(=O)c1ccccc1` had a composite z-score of 1.11. `COCCOC(=O)N1C(=O)[C@@]2(c3cc(C#CC4(O)CCCCCC4)ccc31)[C@H](C(=O)N1CCCCCCC1)[C@H]1C(=O)O[C@H](c3ccccc3)[C@H](c3ccccc3)N1[C@@H]2c1ccc(OCCO)cc1` yielded a composite z-score of 1.03. The compound `COC(=O)Cn1c(C(=O)N2CCCC2)cc2c1C[C@H]1CN(C(=O)c3ccccc3)[C@@](Cc3ccc(F)cc3)(C(=O)OC)[C@@H]21` displayed a composite z-score of -0.251.

On to `NC(=O)N1C(=O)C2C(C1=O)C1C=C(c3ccc(CO)cc3)C2C(C2CC2)N1Cc1sc2ccccc2c1Cl` (stereo unspecified), for which the composite z-score is 1.06. Regarding `CC=CC(O)C1C=CC2C(=O)N(C)C(=O)C2N1Nc1ccc([N+](=O)[O-])cc1[N+](=O)[O-]` (stereo unspecified), the composite z-score is -0.44. The result for `CN(C)CCCNC(=O)[C@@]1(c2ccc([N+](=O)[O-])cc2)CC(=O)N(CC23CC4CC(CC(C4)C2)C3)[C@@H]1c1ccc(CO)cc1` reads 1.05; that for `C=CC1c2cc(O)c(OC)cc2CCN1Cc1sc2ccccc2c1Cl` (stereo unspecified), 0.968; that for `CC(C)C(=C=CC[C@@H](O)c1ccccc1OCCO)C[C@@H](O)COCc1ccccc1`, 0.388. In turn, `C=CCN1C(=O)[C@]2(CC=C)N=C(c3ccc(OCCCO)cc3)O[C@@H]2c2ccccc21` showed a composite z-score of 1.08.

As to `Cc1ccc(S[C@]2(C(=O)NCc3ccccc3)CC(=O)N(C(C)C)[C@@H]2c2ccc(CO)cc2I)cc1`, the composite z-score is -0.44. Regarding `CO[C@H]1O[C@H](CO)[C@@H](OC(=O)Nc2ccc(C(F)(F)F)cc2)[C@H](OC(=O)Nc2ccc3c(c2)OCO3)[C@H]1OC(=O)Nc1ccc2c(c1)OCO2`, the composite z-score was 1.11.

For `CN1C2C=C(CCCO)C(C3C(=O)N(C(N)=O)C(=O)C32)C1c1cccs1` (stereo unspecified), the composite z-score is -0.658. Turning to `COC(=O)C(CC#Cc1ccc2c(c1)[C@]1(C(=O)N2)[C@H](C(=O)O)[C@H]2C(=O)O[C@H](c3ccccc3)[C@H](c3ccccc3)N2[C@@H]1c1ccccc1OCCO)C(=O)OC`, the composite z-score turned out to be 1.15. The result for `CC(C)CCC[C@@H](C)[C@H]1CC[C@@]2(C)C3=C(CC[C@]12C)[C@@]1(C)CC[C@H](OC(=O)c2ccc(Br)cc2)C(C)(C)C1CC3` (stereo partly specified) reads 0.888; that for `Cc1ccc(S[C@]2(C(=O)NCCN3CCOCC3)CC(=O)N(Cc3ccccc3C(F)(F)F)[C@@H]2c2ccc(CO)cc2I)cc1`, -0.689; that for `CCCCN1CC=CC23O[C@@H]4C=CCOC(=O)[C@@H]4[C@H]2C(=O)N(CCCO)[C@@H]3C1=O` (stereo partly specified), -0.366. Under `C=C[C@@H](C)[C@H](OC(=O)Nc1ccc(SC)cc1)c1ccc(OCCO)cc1` stands 0.405. For the compound `O=c1cccc(-c2cccc(Cl)c2)o1`, the composite z-score came to 0.136. `Cc1ccc(S[C@]2(C(=O)NCC(F)(F)F)CC(=O)N(Cc3ccccc3)[C@@H]2c2ccc(CO)cc2)cc1` returned a composite z-score of -0.681. The result for `COc1ccc([Si](C)(C)[C@H]2[C@H](CC(=O)N3Cc4ccccc4C[C@H]3CO)O[C@@]3(C(=O)N(Cc4cccc(N5CCCCC5=O)c4)c4ccccc43)[C@@H]2C)cc1` reads 1.09.

`O=C1OCC=C[C@H]2OC34C=CCN(Cn5nnc6ccccc65)C(=O)[C@H]3N(CCCCCCO)C(=O)[C@@H]4[C@@H]12` (stereo partly specified) gave a composite z-score of -0.0986.

As for `COCCOC(=O)N1C(=O)[C@@]2(c3cc(C#Cc4ccc(OC)cc4)ccc31)[C@H](C(=O)N1CCN(c3ncccn3)CC1)[C@H]1C(=O)O[C@H](c3ccccc3)[C@H](c3ccccc3)N1[C@@H]2c1ccccc1OCCO`, the composite z-score worked out at 0.605. `O=C1C2C=CC(C(O)c3cc(C(F)(F)F)cc(C(F)(F)F)c3)N(Nc3ccc([N+](=O)[O-])cc3)C2C(=O)N1c1ccccc1` (stereo unspecified) registered a composite z-score of 1.02.

Turning to `CCOC(=O)C[C@H]1[C@H](OC(=O)Cc2ccc3c(c2)OCO3)[C@@H](NC(=O)Cc2ccc(OC)cc2)c2cc(OCCCO)ccc2N1C(=O)c1ccccc1`, the composite z-score came to 0.608. Compound `O=C1NCC(=O)N2[C@@H]1C[C@@H](C(=O)O)[C@H]2c1ccc(O)cc1` yielded a composite z-score of 1.08. Turning to `C=C(COC)/C(=C/C[C@@H](OC(=O)c1ccncc1)c1cccc(OCCO)c1)c1cnc2ccccc2c1`, the composite z-score is 1.02.

`CCOC(=O)C[C@H]1[C@H](OC(=O)c2ccccc2-c2ccccc2)[C@@H](NC(=O)c2ccc3ccccc3n2)c2cc(OCCCO)ccc2N1C(=O)c1ccc2ccccc2n1` registered a composite z-score of 0.598.

The compound `[N-]=[N+]=NCc1ccccc1C[C@]1(C(=O)NCC(O)CO)N=C(c2ccc(OCCCO)cc2)O[C@H]1c1ccccc1CN=[N+]=[N-]` (stereo partly specified) came in with a composite z-score of 0.624. Under `C[n+]1ccc(CCCO)cc1` stands -0.13; under `CCCC[C@@H]1C[C@H]1[C@@H](NC(=O)c1ccccc1)c1ccc(Cl)cc1`, -1.77.

In the case of `C=C(CCCC)/C(=C/C[C@@H](OC(C)=O)c1ccc(CO)o1)c1cc(C(=O)OC)ccc1OC`, the composite z-score came to 1.06. Compound `CC(C)OC(=O)CC(=O)CC(O)c1cccc(C#N)c1` (stereo unspecified) came in with a composite z-score of 0.753.

`COC(=O)[C@@]1(Cc2ccccc2)[C@H]2c3cc(C(=O)N4CCCC4)[nH]c3C[C@H]2CN1C(=O)c1ccccc1` displayed a composite z-score of -0.0434.

In turn, `COc1c(C)cc(-c2cc3c(c(-c4ccccc4)n2)[Si](C(C)C)(C(C)C)OC3)cc1C` showed a composite z-score of -0.263. `C=CC[C@@]1(C(=O)N2CCCCC2)N=C(c2ccc(OCCCO)cc2)O[C@@H]1c1ccccc1` came in with a composite z-score of 0.5. `CN(C)CCCNC(=O)[C@@H]1c2ccccc2C(=O)N(Cc2ccc(OC(F)(F)F)cc2)[C@H]1c1ccc(CO)cc1` came in with a composite z-score of 0.951.
